# According to PubChem BioAssay:
# Records with an inconclusive call do not appear. Calls of active or inactive are those of the source.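 How the source made its calls, unless noted: active means viability at or under a set limit in both replicates, limit being median viability minus 3 SD (cut at about 48% in these data, passing the limit was not always enough); inconclusive means at or under the limit in just one replicate; inactive means at or above the limit in both replicates.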
# How the values were obtained:
# [1] = reducers of endogenous Her2 protein level, primary screen, SKBR3 breast tumor cells, AlphaScreen, ATP viability (AID 461;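 active means Her2 level under about 52% in both replicate screens, with viability over 70% of control, limit read from the data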;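 on Her2 level: lower value means less Her2 protein in the cells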;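 on viability: percent of carrier control wells set as 100% viability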); conditions: 18-24 h, measured here: SKBR3 viability, ATP luminescence, at 10 µM
# [2] = biological target: Receptor tyrosine-protein kinase erbB-2 (Homo sapiens) (UniProt P04626); test: as above; conditions: 18-24 h, at 10 µM, stronger effect = lower value
# Chain of Receptor tyrosine-protein kinase erbB-2 (Homo sapiens) (P04626 whole entry, looked up): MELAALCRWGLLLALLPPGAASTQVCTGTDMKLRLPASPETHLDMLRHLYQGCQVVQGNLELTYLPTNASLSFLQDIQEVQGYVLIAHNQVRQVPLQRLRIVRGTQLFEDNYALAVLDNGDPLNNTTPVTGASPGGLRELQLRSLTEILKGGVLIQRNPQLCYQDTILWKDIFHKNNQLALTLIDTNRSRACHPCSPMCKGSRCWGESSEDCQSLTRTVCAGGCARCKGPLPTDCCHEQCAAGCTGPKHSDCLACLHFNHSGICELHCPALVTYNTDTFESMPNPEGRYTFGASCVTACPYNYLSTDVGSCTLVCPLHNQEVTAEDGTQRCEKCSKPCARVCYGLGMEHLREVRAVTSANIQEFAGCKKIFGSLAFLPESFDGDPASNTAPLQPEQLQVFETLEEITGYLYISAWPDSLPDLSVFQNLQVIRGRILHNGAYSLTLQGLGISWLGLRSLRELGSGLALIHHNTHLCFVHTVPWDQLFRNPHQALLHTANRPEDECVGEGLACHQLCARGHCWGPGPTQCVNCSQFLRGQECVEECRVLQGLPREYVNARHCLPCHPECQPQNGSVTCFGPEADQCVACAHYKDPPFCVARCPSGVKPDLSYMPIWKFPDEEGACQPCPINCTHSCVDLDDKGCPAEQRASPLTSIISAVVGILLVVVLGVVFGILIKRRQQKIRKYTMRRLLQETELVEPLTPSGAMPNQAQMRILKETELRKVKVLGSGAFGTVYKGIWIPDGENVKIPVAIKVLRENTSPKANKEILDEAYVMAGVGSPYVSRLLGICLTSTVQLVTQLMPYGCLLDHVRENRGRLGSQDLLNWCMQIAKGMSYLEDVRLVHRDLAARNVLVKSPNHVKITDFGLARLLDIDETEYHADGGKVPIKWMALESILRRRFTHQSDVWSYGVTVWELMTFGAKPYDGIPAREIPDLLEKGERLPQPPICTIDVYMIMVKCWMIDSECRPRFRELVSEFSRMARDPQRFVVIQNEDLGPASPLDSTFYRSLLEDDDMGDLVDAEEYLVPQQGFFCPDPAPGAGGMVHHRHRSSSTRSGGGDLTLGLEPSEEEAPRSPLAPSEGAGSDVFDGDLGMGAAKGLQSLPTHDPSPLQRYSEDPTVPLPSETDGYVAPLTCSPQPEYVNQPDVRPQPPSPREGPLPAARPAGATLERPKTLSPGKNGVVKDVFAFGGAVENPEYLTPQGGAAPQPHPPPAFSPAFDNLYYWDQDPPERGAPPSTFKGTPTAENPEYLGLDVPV
# [3] = SK-BR-3 cell growth inhibitors, pilot screen, 24 h, human (AID 572;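 active means viability at or below 10% of carrier control in both of two separate runs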;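 further: compound exposure lasted between 18 and 24 h rather than exactly 24 h; 100% = carrier-treated control wells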); conditions: SK-BR-3 viability, CellTiter-Glo luminescence, at 10 µM, stronger effect = lower value
# [4] = HUVEC growth inhibition – cell-based, human, primary screen (AID 575;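 active means viability at or below 30% in both replicate assays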;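 further: 100% = median of untreated cell wells with 0.1% DMSO on each plate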); conditions: HUVEC proliferation, CellTiter-Glo luminescence, 72 h; at 10 µM; stronger effect = lower value
# [5] = growth inhibitors of H69AR lung tumor, primary screen, human, duplicate replicates (AID 580); conditions: H69AR lung tumor cells viability, ATP luminescence, 72 h; at 10 µM; stronger effect = lower value;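 further: 100% = mean luminescence of untreated wells and 0% = no signal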
# [6] = reversal of MRP1-mediated doxorubicin resistance, pilot screen, H69AR cells, doxorubicin co-treatment (AID 601;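 active means viability loss from added drug above about 55%, and viability with drug at most 40%, in both replicates, limit read from the data, passing the limit was not always enough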); conditions: CellTiter-Glo, 72 h, at 10 µM; for differential viability (reversal): stronger effect = higher value
# [7] = 384-well plate pilot, post-Golgi transport modulator project, inhibition of yeast transport mutant growth (AID 636; in the data active means inhibition above about 31%); conditions: absorbance 615 nm, about 18 h, stronger effect = higher value
# [8] = growth suppression of yeast trafficking mutant, preliminary HTS, modulators of trafficking downstream of Golgi apparatus project, 1536-format plate, OD 615 nm (AID 637; in the data active means inhibition above about 30%); conditions: yeast transport mutant growth, absorbance 615 nm, 18 h; stronger effect = higher value
# [9] = OD615 S. cerevisiae growth inhibition, permissive medium, pilot counter-assay, permissive growth control for S. cerevisiae lifespan shortening project (AID 705;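 active means growth inhibition above 25% in both replicates, a cutoff set 3 SD above the mean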); conditions: OD615, 24 h, at 10 µM, stronger effect = higher value
# [10] = Restrictive medium S. cerevisiae growth inhibition, OD615, pilot screen of yeast lifespan reduction project, restrictive growth control (AID 706;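 active means growth inhibition above a set limit, 3 SD over mean compound inhibition, in both replicates, cut at about 43% in these data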;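 further: modified DeaD lifespan yeast strain shifted to restrictive glucose medium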); conditions: OD615, 48 h, at 10 µM, stronger effect = higher value
# [11] = viability gain of MRP-1-high H69AR cells under doxorubicin, pilot screen, MRP-1 activator project, CellTiter-Glo, duplicate (AID 807;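 active means viability increase at or above a cutoff of the median across tested compounds plus 3 SD, cut at about 8.5% in these data, passing the limit was not always enough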;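 further: compound pretreatment 18-22 h then 72 h combined with doxorubicin; 0% = doxorubicin alone and 100% = vehicle without doxorubicin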); conditions: H69AR viability with doxorubicin, CellTiter-Glo luminescence; at 10 µM; stronger effect = higher value
# [12] = growth suppression of beta-catenin knockout HCT116, pilot screen, human colon tumor cells (AID 823;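 active means cell viability at or below a set limit in both duplicate runs, the limit being the all-compound median minus 4 SD, cut at about 23% in these data, passing the limit was not always enough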;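 further: 0% = wells killed by 20 µM Hyamine and 100% = untreated DMSO cell wells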); conditions: CellTiter-Glo, 60 h, at 10 µM, stronger effect = lower value
# [13] = growth suppression of PTEN-deleted HCT116, pilot screen, cell-based, HCT116 clonal line, CellTiter-Glo (AID 824;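 active means viability at or below 27.92% in each of two runs, the all-compound median minus 4 SD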;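 further: 0% = 20 µM Hyamine control and 100% = vehicle cell control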); conditions: 60 h, at 10 µM, stronger effect = lower value
# [14] = inhibitors of the yeast RAM network, pilot screen, dse1pr::URA3 reporter, 5-FOA selection (AID 869;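 active means inhibition over a set limit, the all-compound mean plus 3 SD, in both replicate runs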;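 further: 0% = DMSO wells with no growth and 100% = 10 µM 1-NA-PP1 with full growth; RAM network block rescues cells from 5-FOA so hits raise OD615 growth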); conditions: S. cerevisiae dse1pr::URA3 5-FOA growth, OD615, 2 d; at 10 µM; stronger effect = higher value; strain carries analog-sensitive mutant Cbk1 kinase
# [15] = H69AR cells + 2 uM doxorubicin, measured here: viability with 2 uM doxorubicin, stronger effect = lower value
# [16] = H69AR cells, compound alone cytotoxicity
SMILES,viability [1],Her2 level [2],viability [3],viability [4],viability [5],differential viability (reversal) ([6]; H69AR cells + 2 uM doxorubicin),"viability [6, 15]","viability [6, 16]",inhibition [7],inhibition [8],growth inhibition [9],growth inhibition [10],viability increase [11],viability [12],viability [13],inhibition [14]
CCn1ncc(C2=NOC(C(=O)N3CCC(C(N)=O)CC3)C2)c1C (centres undefined),104%,106% (inactive),104% (inactive),98.6% (inactive),101% (inactive),-2.31% (inactive),103%,101%,-1.05% (inactive),15.2% (inactive),–,–,–,–,–,–
COc1ccc(CCNC(=O)c2cc(C(C)C)on2)cc1OC,95.5%,101% (inactive),95.5% (inactive),96.6% (inactive),93.2% (inactive),9.6% (inactive),83.6%,93.2%,0.51% (inactive),-0.67% (inactive),–,–,–,–,–,–
CC(Oc1ccccc1)C(=O)Nc1ccc(S(=O)(=O)NCC2CCCO2)cc1 (centres undefined),89.5%,94.5% (inactive),89.5% (inactive),101% (inactive),98.7% (inactive),4.12% (inactive),94.6%,98.7%,-1.73% (inactive),-5.71% (inactive),–,–,–,–,–,–
COc1ccccc1-c1coc2c(CN3CCN(CCO)CC3)c(O)ccc2c1=O,87.5%,93.5% (inactive),87.5% (inactive),94.5% (inactive),106% (inactive),18.9% (inactive),87.5%,106%,-4.27% (inactive),0.65% (inactive),–,–,–,–,–,–
CC(CCc1ccccc1)NC(=O)c1ccc(Br)o1 (centres undefined),110%,86% (inactive),110% (inactive),88.5% (inactive),93.5% (inactive),9.45% (inactive),84%,93.5%,-4.93% (inactive),0.63% (inactive),–,–,–,–,–,–
COc1ccc(-c2nc(CS(=O)CC(=O)N3CCCC3)c(C)o2)cc1 (centres undefined),92.5%,91% (inactive),92.5% (inactive),80.8% (inactive),83.9% (inactive),2.07% (inactive),81.8%,83.9%,-2.67% (inactive),3.77% (inactive),-4.09% (inactive),5.46% (inactive),-2.14% (inactive),91.8% (inactive),90.7% (inactive),2.27% (inactive)
CC(C)c1nc(N2CCN(C(=O)c3ccco3)CC2)c2c3c(sc2n1)CCCC3,76.5%,94% (inactive),76.5% (inactive),66.4% (inactive),79.5% (inactive),1.06% (inactive),78.5%,79.5%,-0.53% (inactive),20.9% (inactive),–,–,–,–,–,–
Cc1sc2nc(SCc3nc4ccccc4[nH]3)n(Cc3ccco3)c(=O)c2c1C,96.5%,92.5% (inactive),96.5% (inactive),91.7% (inactive),84.6% (inactive),8.02% (inactive),76.6%,84.6%,-0.13% (inactive),-1.8% (inactive),–,–,–,–,–,–
COCCNC(=O)CCCCCN1C(=O)CCC1=O,108%,79.5% (inactive),108% (inactive),105% (inactive),94.8% (inactive),10.4% (inactive),84.4%,94.8%,-8.65% (inactive),4.76% (inactive),–,–,–,–,–,–
CN(C)/C=C1\N=C(c2ccc(Cl)cc2Cl)OC1=O,102%,108% (inactive),102% (inactive),92.7% (inactive),95.9% (inactive),19.6% (inactive),76.3%,95.9%,-3.29% (inactive),-3.97% (inactive),–,–,–,–,–,–
Cc1ccc(S(=O)(=O)N2CCCC(c3nnc4n3-c3ccccc3SC4)C2)cc1 (centres undefined),78%,71.5% (inactive),78% (inactive),87.2% (inactive),76.5% (inactive),4.54% (inactive),72%,76.5%,-8.67% (inactive),4.92% (inactive),–,–,–,–,–,–
CC(=O)c1c(C)[nH]c(C(=O)NCc2cccs2)c1C,97%,90% (inactive),97% (inactive),93.8% (inactive),94.9% (inactive),11.2% (inactive),83.7%,94.9%,0.39% (inactive),-1.45% (inactive),–,–,–,–,–,–
Cc1onc(-c2ccccc2)c1C(=O)N1CCN(C(=O)c2ccco2)CC1,98%,98.5% (inactive),98% (inactive),101% (inactive),88.4% (inactive),-2.1% (inactive),90.5%,88.4%,-6.67% (inactive),5.32% (inactive),–,–,–,–,–,–
CCOC(=O)NC(=O)CSc1nnnn1-c1ccc(Cl)cc1,86.5%,94% (inactive),86.5% (inactive),104% (inactive),106% (inactive),20.4% (inactive),85.7%,106%,-5.2% (inactive),0.48% (inactive),–,–,–,–,–,–
COC(=O)c1cc2ccsc2n1CC(=O)N(C)c1ccccc1,89.5%,94.5% (inactive),89.5% (inactive),90.2% (inactive),84.2% (inactive),0.29% (inactive),84%,84.2%,0.26% (inactive),-1.83% (inactive),–,–,–,–,–,–
O=c1c[n+]([O-])c2ccccc2n1OCc1ccccn1,94%,89.5% (inactive),94% (inactive),94.7% (inactive),105% (inactive),12.1% (inactive),92.7%,105%,-2.11% (inactive),-4.29% (inactive),–,–,–,–,–,–
Cc1cnc(C(=O)Nc2ccc(N3CCN(C(=O)OC(C)(C)C)CC3)cc2)cn1,109%,106% (inactive),109% (inactive),100% (inactive),115% (inactive),15.1% (inactive),99.9%,115%,-5.84% (inactive),-6.51% (inactive),–,–,–,–,–,–
COC(=O)/C=c1\sc2ncnn2c1=O,95%,97.5% (inactive),95% (inactive),72.5% (inactive),78.7% (inactive),-3.79% (inactive),82.5%,78.7%,1.62% (inactive),4.92% (inactive),–,–,–,–,–,–
O=C(COC(=O)c1cnccn1)c1ccc(OC(=O)c2ccccc2)cc1,104%,100% (inactive),104% (inactive),87.8% (inactive),96.2% (inactive),-2.16% (inactive),98.3%,96.2%,-1.67% (inactive),5.67% (inactive),-19.2% (inactive),-15.1% (inactive),-0.85% (inactive),93.3% (inactive),95.2% (inactive),2.84% (inactive)
Cc1cccc(NC(=O)c2cnc3sccn3c2=O)n1,99%,98.5% (inactive),99% (inactive),95.8% (inactive),100% (inactive),8.25% (inactive),92.2%,100%,0.13% (inactive),2.83% (inactive),–,–,–,–,–,–
O=P(O)(O)C(O)C(F)(F)C(F)(F)C(F)(F)C(F)F (centres undefined),108%,77.5% (inactive),108% (inactive),110% (inactive),92.5% (inactive),-5.62% (inactive),98.1%,92.5%,-7.76% (inactive),-6.17% (inactive),–,–,–,–,–,–
COc1ccccc1NC(=O)CC(NCc1ccccc1)C(=O)O (centres undefined),108%,80% (inactive),108% (inactive),110% (inactive),89.1% (inactive),-2.06% (inactive),91.2%,89.1%,-7.43% (inactive),-3% (inactive),–,–,–,–,–,–
CC(C)CCNC(=O)NC(=O)CSc1nnc(-c2ccccc2Br)o1,95%,95.5% (inactive),95% (inactive),85.8% (inactive),104% (inactive),2.91% (inactive),101%,104%,-4.74% (inactive),0% (inactive),–,–,–,–,–,–
COC(=O)C1=CN(C)C=C(C(=O)OC)C1c1ccc(O)c(OC)c1,96.5%,98% (inactive),96.5% (inactive),88.1% (inactive),100% (inactive),6.83% (inactive),93.4%,100%,-3.16% (inactive),4% (inactive),–,–,–,–,–,–
Cc1onc(-c2ccccc2)c1C(=O)N1CCOCC1,110%,87% (inactive),110% (inactive),99.3% (inactive),107% (inactive),12.6% (inactive),94.4%,107%,-3.42% (inactive),-2.83% (inactive),–,–,–,–,–,–
OC(CN1CCN(c2ccccc2)CC1)c1ccc2c(c1)CCN2 (centres undefined),87.5%,110% (inactive),87.5% (inactive),95.3% (inactive),69.5% (inactive),-26% (inactive),95.5%,69.5%,-2.4% (inactive),3.33% (inactive),-10.4% (inactive),-5.32% (inactive),-6.11% (inactive),83.9% (inactive),84.4% (inactive),0.78% (inactive)
CC(C)(C)c1ccc(O)c(N)c1,86%,93.5% (inactive),86% (inactive),106% (inactive),94.2% (inactive),-0.85% (inactive),95.1%,94.2%,-5.21% (inactive),-3.33% (inactive),–,–,–,–,–,–
COc1ccc(CC(=O)NCc2ccccc2)cc1S(=O)(=O)N1CCOCC1,110%,106% (inactive),110% (inactive),93.5% (inactive),89% (inactive),-9.06% (inactive),98.1%,89%,-2.5% (inactive),5.82% (inactive),–,–,–,–,–,–
CC1Cc2ccccc2N1C(=O)c1cnsn1 (centres undefined),136%,103% (inactive),136% (inactive),86.3% (inactive),97.8% (inactive),10.4% (inactive),87.4%,97.8%,-6.71% (inactive),-10.8% (inactive),–,–,–,–,–,–
O=C(NCc1nnc(SCC(=O)N2CCC(Cc3ccccc3)CC2)o1)c1ccccc1F,85%,96.5% (inactive),85% (inactive),74.5% (inactive),98.8% (inactive),3.91% (inactive),94.8%,98.8%,1.6% (inactive),3.11% (inactive),5.21% (inactive),17.2% (inactive),-0.76% (inactive),90.2% (inactive),92.2% (inactive),1.69% (inactive)
